The list is not random: actives were taken first. Their share in the collection is about 11%.
JMJD2A Tudor = blocks the human JMJD2A Tudor domain; AlphaScreen JMJD2A-Tudor / H3K4me3 peptide binding; Potency, µM (series often up to 114 µM), inactives show at the top dose activity change, negative = inhibition, hits mostly inhibitors; hit rate 4.4% among 390,000; AID 504339; also: % is scaled to controls: 0 for no effect and ±100 for the full control effect; nearly all actives have a fitted effect of over 50% in size
Target sequence (O75164 whole entry, looked up, the tested form may be a part): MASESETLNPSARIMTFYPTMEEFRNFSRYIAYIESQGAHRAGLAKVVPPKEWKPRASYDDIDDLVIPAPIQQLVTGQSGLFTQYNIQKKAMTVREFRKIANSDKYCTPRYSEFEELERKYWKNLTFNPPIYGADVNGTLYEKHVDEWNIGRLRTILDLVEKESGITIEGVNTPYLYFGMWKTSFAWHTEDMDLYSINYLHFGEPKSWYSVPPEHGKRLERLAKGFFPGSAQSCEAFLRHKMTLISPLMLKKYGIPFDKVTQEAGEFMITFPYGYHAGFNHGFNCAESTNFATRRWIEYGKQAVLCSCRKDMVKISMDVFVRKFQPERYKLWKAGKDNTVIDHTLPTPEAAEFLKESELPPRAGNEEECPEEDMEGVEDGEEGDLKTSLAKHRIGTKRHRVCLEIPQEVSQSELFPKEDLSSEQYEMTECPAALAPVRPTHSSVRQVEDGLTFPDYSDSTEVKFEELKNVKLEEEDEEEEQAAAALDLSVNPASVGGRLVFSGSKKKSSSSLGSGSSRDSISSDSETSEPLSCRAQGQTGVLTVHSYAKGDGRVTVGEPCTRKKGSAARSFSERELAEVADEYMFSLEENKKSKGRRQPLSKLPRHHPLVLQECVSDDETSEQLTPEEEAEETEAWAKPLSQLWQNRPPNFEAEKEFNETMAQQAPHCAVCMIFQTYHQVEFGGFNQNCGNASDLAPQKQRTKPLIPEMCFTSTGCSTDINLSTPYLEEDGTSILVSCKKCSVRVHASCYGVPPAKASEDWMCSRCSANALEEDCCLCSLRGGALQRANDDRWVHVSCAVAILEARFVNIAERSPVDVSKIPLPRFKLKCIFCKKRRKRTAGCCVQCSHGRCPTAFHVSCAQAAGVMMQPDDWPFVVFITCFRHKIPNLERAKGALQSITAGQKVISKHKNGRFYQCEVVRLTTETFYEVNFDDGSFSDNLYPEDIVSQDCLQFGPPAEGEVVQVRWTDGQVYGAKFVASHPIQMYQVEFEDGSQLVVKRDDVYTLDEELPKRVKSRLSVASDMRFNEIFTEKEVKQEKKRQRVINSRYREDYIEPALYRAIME
G9a block = inhibitors of human histone lysine methyltransferase G9a; Q96KQ7; AID 504332; G9a H3K9 monomethylation, AlphaScreen, 2 h; Potency, µM (doses to about 102 µM), for the others: top-dose activity, negative = inhibition, most hits filed as inhibitors; hit rate 8.8% among 350,000; also: % is scaled to controls: 0 for no effect and ±100 for the full control effect; nearly all actives have a fitted effect of over 75% in size
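G9a (20 nM) preincubated 15 min RT with compounds, then 500 nM biotinylated H3K9 peptide and 20 uM SAM added; 2 h RT reaction. Monomethyl-H3K9 product detected by AlphaScreen with anti-H3K9me1 antibody, streptavidin donor and anti-rabbit IgG acceptor beads.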
VDR inhibitor = inhibitors of human vitamin D receptor; Potency, µM, for the others: max response, negative = inhibition, hits mostly inhibitors; hit rate 0.93% among 400,000; P11473; VDR-SRC2-3 peptide fluorescence polarization, 2 h; AID 504847; also: % is scaled to controls: 0 for no effect and ±100 for the full control effect
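Inhibition of the VDR/SRC2-3 peptide interaction is quantified by fluorescence polarization. Compounds (23 nl, pintool) incubate with the reagents for 2 hours at ambient room temperature.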
BAZ2B block = blocks human BAZ2B; Q9UIF8; AlphaScreen BAZ2B-H3K14Ac peptide displacement; Potency, µM (highest dose often 114 µM), without a hit: at the top dose activity change, negative = inhibition, most hits filed as inhibitors; hit rate 4.4% among 360,000; AID 504333; also: % is scaled to controls: 0 for no effect and ±100 for the full control effect; nearly all actives have a fitted effect of over 60% in size
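AlphaScreen luminescence quantifies BAZ2B engagement of H3K14Ac peptide; the protein and biotinylated peptide are both at 50 nM final, buffer PBS pH 7.4 with 0.01% Tween-20, all steps at room temperature.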
PLK1 PBD block = PLK1 (human) polo-box domain binding inhibition. P53350. Plk1 PBD binding of FITC phosphopeptide, fluorescence polarization. Potency, µM, for the others: max response, negative = inhibition, actives largely listed as inhibitors. hit rate 2.8% among 360,000; also: series mostly up to about 57 µM; % is scaled to controls: 0 for no effect and ±100 for the full control effect; nearly all actives have a fitted effect of over 65% in size
HP1b binding inh = HP1-beta chromodomain-methylated histone interaction inhibition; Potency, µM (series often up to 114 µM), for inactives: at the highest dose activity change, negative = inhibition, usual class: inhibitors; AlphaScreen HP1-beta / biotin-H3K9me3 peptide binding; hit rate 0.56% among 390,000; P83916; also: nearly all actives have a fitted effect of over 70% in size
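Compound inhibition of the preformed complex between 50 nM HP1-beta and 50 nM biotinylated H3K9me3 peptide was read by AlphaScreen. Buffer was PBS pH 7.4 with 0.01% Tween-20. Incubations ran 30 min at room temperature, with 10 ug/mL donor/acceptor beads.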
* = called active by the depositor; ! = a repeat was not active; [ ] = remark or other dose. Calls follow the shape of the dose curve; as a rule, active = well fitted curve in the direction sought with a large enough effect; inconclusive = small, poorly fitted or top-dose-only effect, or another doubt; inactive = no such curve, though single readings can be large; an effect the other way counts as inactive or inconclusive. Potency is read from the fitted curve at half-maximal effect.

Nc1ccc(/C=C/C(=O)c2cccs2)cc1 was read as JMJD2A Tudor 27%, G9a block 68%, VDR inhibitor -13%, BAZ2B block 29%, PLK1 PBD block 40% and HP1b binding inh 81%.
`COC(=O)c1ccc(OC)c(CN2CCCN(Cc3ccc(C)cc3)S2(=O)=O)c1` gave JMJD2A Tudor 5%, G9a block -2%[59 µM], VDR inhibitor -5%, BAZ2B block 1% and HP1b binding inh 44%.
For CCOC(=O)c1sc(N)c(C(=O)OC)c1C the results were JMJD2A Tudor -1%, G9a block 5%, VDR inhibitor -1%, BAZ2B block -27%, PLK1 PBD block -7% and HP1b binding inh 24%.
O=C(CSc1ccc(F)cc1)Nc1nnc(-c2ccco2)o1 was read as JMJD2A Tudor inconclusive, G9a block 1%[0.501 µM], VDR inhibitor 23%, BAZ2B block 35µM*, PLK1 PBD block -14% and HP1b binding inh 38%.
`N#CCC(=O)N/N=C/c1c(-c2ccccc2)n(-c2ccccc2)c2ccccc12` gave JMJD2A Tudor -6%, G9a block 15%, VDR inhibitor -1%, BAZ2B block -29%, PLK1 PBD block inconclusive and HP1b binding inh 15%[57 µM].
Screening Cc1cc(N=Nc2ccccc2)cc(C)c1NC(=O)C(F)(F)F returned JMJD2A Tudor inconclusive, VDR inhibitor -7%, PLK1 PBD block 1% and HP1b binding inh -15%.
COC(=O)c1cc2c(ccn2-c2ccc(F)cc2)n1C(C)C was read as JMJD2A Tudor inconclusive, G9a block -8%[0.0925 µM], VDR inhibitor 12%, BAZ2B block inconclusive, PLK1 PBD block 2% and HP1b binding inh inconclusive.
`C=CCn1c(=S)[nH]c2scc(-c3ccc(C)o3)c2c1=O` gave JMJD2A Tudor inconclusive, G9a block 50µM*, VDR inhibitor -8%, BAZ2B block -1%, PLK1 PBD block inconclusive and HP1b binding inh -11%.
CCC1=NN(C(=O)c2ccc(Cl)cc2)C(O)(c2ccccc2)C1 (stereo unspecified) was read as JMJD2A Tudor -32%, VDR inhibitor 4%, BAZ2B block 50µM*, PLK1 PBD block -14% and HP1b binding inh 16%.
For C/C(CCC1CC(C)(C)OC1=O)=N\NC(N)=S (stereo unspecified) the results were JMJD2A Tudor 79µM*, G9a block 8.9µM*, VDR inhibitor -13%, BAZ2B block inconclusive, PLK1 PBD block 4% and HP1b binding inh -8%.
CCOc1ccc([C@@H]2CC=C(C(=O)O)CN2S(=O)(=O)c2ccc(C)cc2)cc1 was read as JMJD2A Tudor -5%, G9a block 10%[2.33 µM], VDR inhibitor -5%, BAZ2B block -13%, PLK1 PBD block 2% and HP1b binding inh 80%.
For COc1ccc(C)cc1NC(=O)c1cc(S(=O)(=O)N2CCC(C)CC2)ccc1F the results were JMJD2A Tudor -25%, G9a block 8%[59 µM], VDR inhibitor 10%, BAZ2B block 2% and HP1b binding inh 23%.
For O=C(NNc1ccccn1)C(=O)NNS(=O)(=O)c1ccc(F)cc1 the results were JMJD2A Tudor -29%, G9a block 38%, VDR inhibitor 11%, BAZ2B block 40µM*, PLK1 PBD block -7% and HP1b binding inh 19%.
`COc1cccc(N=C2NC(=O)/C(=C/c3cc([N+](=O)[O-])ccc3O)S2)c1` gave JMJD2A Tudor inconclusive, G9a block inconclusive, VDR inhibitor -14%, BAZ2B block 56µM*, PLK1 PBD block 29% and HP1b binding inh inconclusive.
`CCCCN(C(=O)c1ccc(-c2ccc(Cl)cc2)o1)c1c(N)n(CCCC)c(=O)[nH]c1=O` gave JMJD2A Tudor -31%, G9a block 20%[12.7 µM], VDR inhibitor 71µM*, BAZ2B block -5%, PLK1 PBD block -20% and HP1b binding inh 19%.
For Cc1cc(C)c2c(=O)n(CC(=O)NCCCN3CCOCC3)sc2n1 the results were JMJD2A Tudor 1.1µM*, G9a block 1.3µM*, VDR inhibitor inconclusive, BAZ2B block inconclusive, PLK1 PBD block 1.5µM* and HP1b binding inh 3.2µM*.
COc1ccc(CC(=O)OCC(=O)NCc2ccco2)cc1OC was read as JMJD2A Tudor -6%, G9a block 50µM*, VDR inhibitor 2%, BAZ2B block 8%, PLK1 PBD block -2% and HP1b binding inh 37%.
`Brc1ccc(-c2csc(/N=C/N3CCOCC3)n2)cc1` gave JMJD2A Tudor -19%, G9a block 50µM*, VDR inhibitor 4%, BAZ2B block -39%, PLK1 PBD block -3% and HP1b binding inh 3%.
`COC(=O)c1c(C)[nH]c(O)c1C=Nc1ccc(C(C)C)cc1` gave JMJD2A Tudor 45µM*, G9a block inconclusive, VDR inhibitor -2%, BAZ2B block 35µM*, PLK1 PBD block -8% and HP1b binding inh inconclusive.
`Cc1ccccc1NC(=O)CSc1n[nH]c(-c2ccccn2)n1` gave JMJD2A Tudor 3.5µM*, G9a block 12%, VDR inhibitor 16%, BAZ2B block 2.8µM*, PLK1 PBD block 3% and HP1b binding inh 60%.
O=C(NCc1ccccc1)C1C(c2ccccc2)=Nc2ccccc2N1C(=O)c1ccncc1 (stereo unspecified) was read as PLK1 PBD block -15%.
Screening CNC(=S)N1N=C(c2ccc(C)cc2)CC1c1cc(OC)ccc1OC (stereo unspecified) returned JMJD2A Tudor inconclusive, VDR inhibitor 4%, BAZ2B block inconclusive, PLK1 PBD block inconclusive and HP1b binding inh 9%.
Screening COc1cc(OC)c2c(-c3ccccc3)cc(=O)oc2c1C(CC(=O)N1CCOCC1)c1ccc(N(C)C)cc1 (stereo unspecified) returned JMJD2A Tudor 32µM*, G9a block -6%[12.7 µM], VDR inhibitor -2%, BAZ2B block 35µM*, PLK1 PBD block -10% and HP1b binding inh inconclusive.
Screening Cc1nc2ccc(NC(=O)Cc3c(F)cccc3Cl)cc2s1 returned JMJD2A Tudor -3%, G9a block 29%[59 µM], VDR inhibitor 2%, BAZ2B block -13%, PLK1 PBD block -9% and HP1b binding inh 75%.
Screening Cc1cc(C)n2nc(C(=O)OCC(=O)c3ccc(F)cc3)nc2n1 returned JMJD2A Tudor -17%, G9a block 56µM*, VDR inhibitor -6%, BAZ2B block -6%, PLK1 PBD block 3% and HP1b binding inh 13%.
O=C(O)c1ccc(CSc2nnc(-c3ccccc3)n2-c2ccccc2)cc1 was read as JMJD2A Tudor -15%, G9a block 7%, VDR inhibitor 0%, BAZ2B block -16%, PLK1 PBD block -7% and HP1b binding inh 0%.
CCCNC(=O)C1(C)CCCN(C(=O)COc2ccc(C(C)(C)C)cc2)C1 (stereo unspecified) was read as PLK1 PBD block -6%.
